The record followed here is ChEMBL document CHEMBL4513216, “Probing the Open Global Health Chemical Diversity Library for Multistage-Active Starting Points for Next-Generation Antimalarials” (ACS Infect Dis, 2020).

Hit rate of the full screen: of about 65,000 compounds, about 2,100 (3.2%) showed an effect of 50% or more. The median lay at about -52%. Only a selection was taken, and strong results are over-represented in it overall.

This experiment deals with Plasmodium falciparum. The experiment is described as follows: Screen against P. falciparum Asexual Blood Stage (ABS), at 5uM. Conditions: tested at 5 uM. It is filed as functional, Dd2.
For the compound `c1coc(-c2nc(CN3CCCC(Cn4cncn4)C3)cs2)c1` (centres undefined), the INHIBITION is given as -19.5%. In the case of `CS(=O)(=O)N1Cc2ccccc2CC2(CCN(Cc3ccccc3)C2)C1` (centres undefined), the INHIBITION is listed as 9.04%. With `COc1nn(C)c2c1CCCN(C(=O)c1cccs1)C2` the figure was -22.1%; with `CC(C)N1CCC(CNC(=O)CCc2cc(F)ccc2F)C1` (centres undefined), 7.8%. For the compound `CC(C)c1nc(CN2CCCC2Cn2cncn2)no1` (centres undefined), the INHIBITION is -59.5%. As for `Cc1cc(C(=O)N2CCc3nc4sc(C)cc4c(=O)n3CC2)on1`, the INHIBITION is recorded as -73.5%. With `COCC(=O)N1CCC2(CCC2NS(=O)(=O)c2ccccc2)CC1` (centres undefined) the figure was -23.9%; with `CN(C)C(=O)CCNC(=O)Nc1sc2ccccc2c1Cl`, -22.3%. With `COc1cc(CNCc2ccnc(N3CCCCC3)c2)cc(OC)c1` the figure was 61.4%. For `Nc1ncccc1C(=O)NCc1cccc(Cl)c1`, the INHIBITION is recorded as -96.4%. Consider `N#CCCN(C(=O)CN1CCCC1c1ccccc1Cl)c1ccccc1` (centres undefined), for which the INHIBITION is given as 40.4%.

As to `c1cc(-c2cnccn2)cc(-c2ccn(CCN3CCCCC3)n2)c1`, the INHIBITION is listed as 43.8%. In the case of `COc1ccc(CCN(C)CCS(=O)(=O)c2ccc(Cl)cc2)cc1OC`, the INHIBITION was -7.75%. For `COc1ccsc1C(=O)N1CCCC(n2cncn2)C1` (centres undefined), the INHIBITION was -121%.

As to `COCC(c1cccc(C(F)(F)F)c1)N(C)C(=O)c1cnccn1` (centres undefined), the INHIBITION is listed as 48.8%. With `O=C(N1CCc2ccccc2CC1)C1(O)Cc2ccccc2C1`, the INHIBITION amounted to 58.7%.

As for `COCCOCC(=O)N1C[C@@H]2CC[C@H](Oc3ccccc3Cl)[C@@H]2C1`, the INHIBITION was -103%.

With `Cn1ccnc1CN1CCCC1CCc1ccccc1` (centres undefined), the INHIBITION is 37.6%.

With `Cc1nn(C)c(N2CCOCC2)c1CNCc1ccnc(N(C)C)c1`, the INHIBITION is on record as -24.8%. In the case of `COc1cccc(CN(C)C(=O)CN2CC(n3nc(C)cc3C)C2)c1`, the INHIBITION is 63.3%. As to `CCN1CCc2nc(N3CCOCC3)nc(NC(C)C)c2C1`, the INHIBITION was 16.7%. With `O=C1NCCN1C1CCN(Cc2coc(-c3ccc(F)cc3)n2)CC1` the figure was -71.8%; with `CC(C)C(NCc1ccc(Cn2cncn2)cc1)c1ccccc1` (centres undefined), 50.1%. As for `CN1CCN(Cc2ccccc2CNC(=O)c2ccc(Br)cc2F)CC1`, the INHIBITION is given as 48.8%.

As for `O=C(c1ccc(F)cc1)N1CCN2C[C@H](OCc3cccnc3)C[C@H]2C1`, the INHIBITION is listed as 1.13%. In the case of `CNc1cc(N2CCCC2CNCc2ccco2)ncn1` (centres undefined), the INHIBITION is -103%.

As for `CCOCc1cncc2c1CCN(C(=O)c1cscn1)C2`, the INHIBITION was -43.3%.

`COc1ccc(C(=O)NCc2ccco2)nn1`: the INHIBITION is -126%. With `CC(C)(NCc1cccc(C(N)=O)c1)c1ccc2c(c1)OCO2` the figure was 19.8%. Consider `Cn1cc(CNC2CCC(O)CC2)c(-c2cc3ccccc3o2)n1` (centres undefined), for which the INHIBITION is listed as -29%. `CN(C)C1(CNC(=O)C2CCCN2Cc2ccc(F)cc2)CCOCC1` (centres undefined): the INHIBITION is 68.7%. Consider `CCOCC(=O)NCCn1ccc(-c2ccccn2)n1`, for which the INHIBITION is listed as -74.8%.

On to `Cc1nc(NC2(CN3CCCCC3)CCCCC2)c2cnn(C)c2n1`, for which the INHIBITION came out at 56%. With `CNC(=O)c1cc(NC(=O)NCC2CCS(=O)(=O)C2)ccc1OC` (centres undefined) the figure was -116%. With `COc1ccccc1C1(CNc2snc(Cl)c2C#N)CCOCC1` the figure was 27%. Regarding `Cc1cc(C)nc(Nc2cc(C)nc(C3CCN(C(=O)CO)C3)n2)n1` (centres undefined), the INHIBITION is reported as -74.1%. Consider `CSC(C)(C)CNC(=O)NC1CCN(CC=C(C)C)CC1`, for which the INHIBITION is -10.7%.

With `O=C1CC2(CCN(CCO)CC2)CN1Cc1cc(F)cc(F)c1`, the INHIBITION was 19.3%. In the case of `CCCC(=O)N1CCCN(C(=O)c2oc(C)nc2C)CC1`, the INHIBITION is reported as -111%. In the case of `CCC[C@@H]1CN(C(=O)c2ccccc2-c2ncc[nH]2)C[C@H]1N(C)C`, the INHIBITION came to -80.9%.

Regarding `O=C(NCC1CC1)Nc1ccc(OCC(F)(F)F)nc1`, the INHIBITION is reported as 52.7%. Turning to `O=S(=O)(c1ccccc1)N1CCC2(CCCN2CC2CCCC2)C1` (centres undefined), the INHIBITION was 48%. `Cc1ccc(C(=O)N2C[C@@H]3[C@@H](C2)OCC(=O)N3Cc2cccnc2)o1`: the INHIBITION was -84.3%. On to `CCS(=O)(=O)N1CCc2cc(C(=O)NC)c(NCC3CC3)nc2CC1`, for which the INHIBITION was -28%. As to `CN(C)C(=O)CC1CC2(CCNCC2)c2cc(F)ccc21` (centres undefined), the INHIBITION is given as -22.3%.

`COc1cc(C(C)NCc2cscn2)ccc1SC(F)F` (centres undefined): the INHIBITION is listed as 52.5%. Turning to `O=C(Cc1cccc(Cl)c1)N[C@@H]1CCNC[C@H]1O`, the INHIBITION is listed as -75.4%. Turning to `N#Cc1cc(C#N)c(SCCC(=O)Nc2ccc(F)cc2)nc1N`, the INHIBITION is 13.7%. With `COCCN1CCOCC2(CCCN(Cc3cccc(F)c3)C2)C1` (centres undefined), the INHIBITION is 9.71%. With `Cc1noc(C)c1CN1CCc2ncnc(-c3ccncc3)c2CC1`, the INHIBITION is -104%. With `CCS(=O)(=O)NCc1nc(C)cc(N2CCCCC2)n1` the figure was -38.7%.

For the compound `CCc1[nH]c2c(CNC(=O)[C@@H]3CCCN3C)cc(C)cc2c1C`, the INHIBITION is listed as 60.4%. With `CN(C)C(=O)CN1CCCC(c2nccnc2-c2cccc(Cl)c2)C1` (centres undefined) the figure was 6.94%. Consider `CCn1nnc2c1C(COCCN(C)C)CN(Cc1ccc(C)s1)C2` (centres undefined), for which the INHIBITION came out at 60.1%. As to `COc1ccc2[nH]nc(CN3CCC(C(=O)N4CCCCC4)CC3)c2c1`, the INHIBITION is recorded as 13.7%. Consider `O=C(CCN1CCCCC1c1cc2ccccc2[nH]1)N1CCOCC1` (centres undefined), for which the INHIBITION was 39.3%. Turning to `Cn1ccnc1CCNC(=O)C1CCCN(Cc2cccc(F)c2)C1` (centres undefined), the INHIBITION came to 59.3%. Regarding `CCc1cc(=O)n(CC(=O)N2CCC(C)CC2)c(-c2ccccc2)n1`, the INHIBITION was -53.5%. Turning to `Cc1ccccc1NC(=O)CCNC(=O)c1ccoc1`, the INHIBITION is -37.5%.

Regarding `O=C1CC2(CNCCN(C(=O)Nc3ccccc3)C2)CN1` (centres undefined), the INHIBITION is listed as -59.9%. `Cc1[nH]c(=O)[nH]c(=O)c1CN1CCCC(CCc2ccccc2F)C1` (centres undefined): the INHIBITION is listed as -26.5%. For the compound `Cc1cccc(-c2c[nH]c(C3CCCN3)n2)c1` (centres undefined), the INHIBITION is -5.91%. For `CC(C)CN1CCn2c(nc3cc(C(=O)NC(C)C)ccc32)C1`, the INHIBITION is given as -53.7%.

With `NCC1CN(c2nc(-c3ccccc3)nc3c2CCNCC3)CCO1` (centres undefined), the INHIBITION came out at 69.5%. Take `Cc1cc(S(=O)(=O)N2CCCN3CCCC3C2)ccc1F` (centres undefined): the INHIBITION was found to be 69.1%. With `CC(C)c1nn(C)c(N(C)C)c1CNCc1cccnc1N(C)C` the figure was 21%; with `CN(C)C1CCC2(CCN(Cc3cccnc3)CC2)c2ccccc21` (centres undefined), 31.3%; with `CN(CC(=O)Nc1cccnc1)C1CCCN(c2cccnn2)C1` (centres undefined), 8.25%. As for `CN1CCO[C@@H]2CN(S(=O)(=O)c3ccccc3)C[C@@H]2C1`, the INHIBITION is -17.9%.
